Growth data for 11 compounds are collected here from PubChem BioAssay (NCI).

What all share (test): NCI-60 one-dose screen, 48 h (100 = growth as untreated, 0 = no growth, -100 = all killed)
Assay [1] concerns SR leukemia.
Assay [2] relates to RPMI-8226 leukemia.
Assay [3] concerns OVCAR-8 ovarian.
Assay [4] has as its system OVCAR-5 ovarian.
For assay [5], the system named is OVCAR-4 ovarian.
For assay [6], the system named is SK-OV-3 ovarian.
Assay [7] relates to IGROV1 ovarian.
The subject of assay [8] is OVCAR-3 ovarian.
Assay [9] concerns HS 578T breast.
Assay [10] has as its system NCI/ADR-RES ovarian.

This is part of a sample that, as a whole, favours compounds with a hit. Of some 83,000 tested, about 20% had one in any assay.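 Interpretation: 100, growth as untreated; towards 0, rising growth inhibition; 0, no net growth; 0 to -100, cell death. Compounds scoring below 10 were considered active.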 Unmarked numbers belong to inactive results. The source made the active and inactive calls.

For `CN(C)CCNc1ncc(F)c(-c2cnc3cc(-c4cnn(C)c4)ccn23)n1`, the growth is 99.9% in assay [1] (0.005 µM); 5.34% (active) in assay [1] (30 µM); 98.3% [0.005 µM] in [2] (10 µM unless noted); 99.9% in [3] (0.005 µM); 54.3% in assay [3] (30 µM); 99.7% in [4] (0.005 µM). In addition, the growth is 64.5% in assay [4] (30 µM); 105% in assay [5] (0.005 µM); 38.6% in assay [5] (30 µM); 21% [30 µM] in assay [6] (10 µM unless noted); 108% in [7] (0.005 µM); 22.6% in assay [7] (30 µM). For the same compound, the growth in [8] (0.005 µM) was 109%; in [8] (30 µM), 75.3%; in assay [9] (0.005 µM), 101%; in assay [9] (30 µM), 60%; in assay [10] (0.005 µM), 101%; in assay [10] (30 µM) it was 62.3%.

Turning to `CN1CCN(CCNC(=O)c2cccc(CN3c4cccc5c4C(=Cc4cccnc43)N(C)C5=O)c2)CC1`, the growth in [1] (10 µM unless noted) was 33.5%; in assay [2] (10 µM unless noted), 2.26% (active); in assay [3] (10 µM unless noted), 40.8%; in assay [4] (10 µM unless noted), 42%; in [5] (10 µM unless noted) it was 37.4%; in [6] (10 µM unless noted) it was 18.2%. In addition, the growth in [7] (10 µM unless noted) was 18.6%; in assay [8] (10 µM unless noted) it was 34.3%; in assay [9] (10 µM unless noted) it was -6.06% (active).

On to `CCOC(=O)C(=Cc1ccc(C#N)cc1)C(=O)OCC`, for which the growth was 0.158% (active) in assay [1] (10 µM unless noted); -1.68% (active) in [2] (10 µM unless noted); 34.5% in assay [3] (10 µM unless noted); 30.8% in assay [4] (10 µM unless noted); 53.9% in assay [5] (10 µM unless noted); 84.9% in assay [6] (10 µM unless noted). For the same compound, the growth in assay [7] (10 µM unless noted) is 32.7%; in assay [8] (10 µM unless noted) it was 17%; in assay [9] (10 µM unless noted) it was 78.5%.

Regarding `CCCCCCCCCCCCCCCCCCn1cc(COc2ccc(C=O)cc2)nn1`, the growth in [1] (10 µM unless noted) is 85.6%; in [2] (10 µM unless noted), 95.3%; in [3] (10 µM unless noted), 102%; in [4] (10 µM unless noted) it was 120%; in assay [5] (10 µM unless noted), 103%; in assay [6] (10 µM unless noted), 91.3%. Further, the growth in [7] (10 µM unless noted) was 103%; in [8] (10 µM unless noted) it was 96.8%; in assay [9] (10 µM unless noted) it was 110%.

In the case of `Cc1ccc(C(=O)Nc2ccc(CN3CCN(C)CC3)c(C(F)(F)F)c2)cc1C#Cc1cnc(N)cc1C#N`, the growth in assay [1] (10 µM unless noted) was -29.8% (active); in [2] (10 µM unless noted), -24.4% (active); in [3] (10 µM unless noted) it was -32.9% (active); in [4] (10 µM unless noted), 12.8%; in assay [5] (10 µM unless noted), 5.13% (active); in assay [6] (10 µM unless noted), -7.98% (active). For the same compound, the results for the growth in [7] (10 µM unless noted), in assay [8] (10 µM unless noted) and in assay [9] (10 µM unless noted) were -47.7% (active), -40.1% (active) and -23.5% (active), respectively.

In the case of `CC(=O)/C=C/c1ccc(OCc2ccc(C(C)(C)C)cc2)cc1`, the growth in [1] (10 µM) was 65.9%; in assay [1] (100 µM) it was 29.5%; in assay [3] (10 µM) it was 90.5%; in [3] (100 µM), 23.2%; in assay [4] (10 µM), 89%; in assay [4] (100 µM), 37.6%. In addition, the growth is 74% in assay [5] (10 µM); 33.8% in assay [5] (100 µM); 77.8% in [6] (10 µM); 39.5% in assay [6] (100 µM); 98.6% in assay [7] (10 µM); 81.6% in assay [7] (100 µM). The growth in assay [8] (10 µM) was 94.6%; in [8] (100 µM), 47.1%; in assay [9] (10 µM), 75.5%; in assay [9] (100 µM), 10.3%.

Take `N#CSc1c[nH]c2ccc(/C=C/C(=O)/C=C(/C=C/c3ccc4[nH]cc(SC#N)c4c3)OB(F)F)cc12`: the growth in [1] (10 µM unless noted) was -25.1% (active); in assay [2] (10 µM unless noted), -12.2% (active); in assay [3] (10 µM unless noted) it was -21.6% (active); in assay [4] (10 µM unless noted) it was 17%; in [5] (10 µM unless noted), 1% (active); in assay [6] (10 µM unless noted) it was 98.4%. The values for the growth in assay [7] (10 µM unless noted), in assay [8] (10 µM unless noted) and in [9] (10 µM unless noted) were -55.5% (active), -52.8% (active) and 26.8%, respectively.

Regarding `Nc1nc(Nc2ccc(F)cc2)nn1C(=O)c1cc(Cl)ccc1Cl`, the growth in assay [1] (10 µM unless noted) was 37.5%; in assay [2] (10 µM unless noted), 97.1%; in [3] (10 µM unless noted) it was 68.4%; in assay [4] (10 µM unless noted), 59.5%; in assay [5] (10 µM unless noted), 92.8%; in [6] (10 µM unless noted), 118%. The growth in assay [7] (10 µM unless noted) is 62.6%; in assay [8] (10 µM unless noted), 72.7%; in assay [9] (10 µM unless noted), 56.1%.

As to `Nc1ccc(-c2nc3ccc4[nH]ncc4c3c3c2CCCC3)cc1F`, the growth was 10.8% in assay [1] (10 µM unless noted); 27.3% in [2] (10 µM unless noted); 32.2% in [3] (10 µM unless noted); 56.8% in assay [4] (10 µM unless noted); 50.2% in assay [5] (10 µM unless noted); -28.3% (active) in assay [6] (10 µM unless noted). Further, the growth was 10.9% in assay [7] (10 µM unless noted), 37.3% in [8] (10 µM unless noted) and 17.1% in assay [9] (10 µM unless noted).

On to `CCN(Cc1ccccc1)c1ccc(/C=C2\COc3ccccc3C2=O)cc1`, for which the growth in assay [1] (10 µM) is 67.5%; in assay [1] (100 µM), 7.93% (active); in [2] (10 µM), 110%; in assay [2] (100 µM), 20.5%; in assay [3] (10 µM) it was 95.3%; in assay [3] (100 µM), 47.6%. Moreover, the growth in assay [4] (10 µM) was 101%; in assay [4] (100 µM) it was 98.7%; in assay [5] (10 µM), 102%; in assay [5] (100 µM), 52.1%; in assay [6] (10 µM), 89.4%; in assay [6] (100 µM), 65.2%. The growth is 99.1% in [7] (10 µM); 40.2% in assay [7] (100 µM); 108% in assay [8] (10 µM); 19.1% in assay [8] (100 µM); 96% in assay [9] (10 µM); 59.4% in assay [9] (100 µM).

`O=C(CCN1CCOCC1)Nc1cccc(-n2cc(-c3ccncc3)c(-c3ccc(Cl)c(O)c3)n2)c1`: the growth in [1] (10 µM unless noted) is 16.8%; in [2] (10 µM unless noted), 17.1%; in [3] (10 µM unless noted), 39.5%; in assay [4] (10 µM unless noted), 62.2%; in assay [5] (10 µM unless noted), 66.5%; in assay [6] (10 µM unless noted), 25.1%. Moreover, the growth in [7] (10 µM unless noted) is 51.8%; in assay [8] (10 µM unless noted) it was 14.3%; in assay [9] (10 µM unless noted), 7.21% (active).
